HT1080 IDH1KD tx: kills HT-1080 cells with IDH1 knockdown; HT-1080 IDH1 knockdown viability, ATP luminescence, 48 h; Potency, µM (series often up to 46.1 µM), usual class: cytotoxic; hit rate 2% among 360,000; AID 686971
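% activity derives from luminescence (CellTiter-Glo), normalised to DMSO and no-cell wells. HT-1080-IDH1KD cells, 750/well, had 48 h compound exposure at 37 °C.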
HT1080NT lethal: kills 2HG-producing HT-1080-NT fibrosarcoma cells. HT-1080-NT fibrosarcoma viability, CellTiter-Glo ATP luminescence, 48 h. Potency, µM (doses to about 46.1 µM), hits mostly cytotoxic. hit rate 1.6% among 360,000. AID 686970;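 further: NT is the 2HG producing partner of a matched IDH1 knockdown line; nearly all actives have a fitted effect of over 55% in size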
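Viability of the 2HG-overproducing fibrosarcoma line after 48 hours of compound exposure at 37 degrees C was determined by luminescence with CellTiter-Glo, and concentration-effect curves were then fitted and categorized.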
IL-1B inflam inh: inflammasome signaling inhibition, IL-1 beta readout | THP-1 LPS/ATP IL-1B secretion, AlphaLISA, 16 h; hits give low values | activity change, % at 57.5 µM | hit rate 4.7% among 360,000; in the data active means activity change below about -50%; inconclusive means mostly about -30% to -49%
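THP-1 cells pretreated 1 hr with compounds (up to 57.5 uM final), then stimulated with LPS (250 ng/mL final) plus ATP (1.25 mM final); secreted IL-1B measured by AlphaLISA after 16 hr, decreased signal indicating inhibition.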
TDP1 cell CPT: growth inhibition of DT40 Tdp1-/-;hTDP1 cells with camptothecin (screen for TDP1 inhibitors); chicken DT40 Tdp1-/-;hTDP1 cells + 20 nM CPT, ATP luminescence, 48 h; Potency, µM (series often up to 46.2 µM), actives largely listed as inhibitors; hit rate 12% among 420,000; AID 686979; further: nearly all actives have a fitted effect of over 55% in size
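Chicken DT40 Tdp1-/- cells complemented with human TDP1, 400 cells/well, exposed to compounds plus 20 nM camptothecin for at least 48 h at 37 C; viability read as ATP content by CellTiter-Glo luminescence.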
ELG1 repair inh: ELG1-dependent DNA repair inhibition; HEK293T ELG1-luciferase reporter, luminescence, 16 h; DNA damage induced by 5-fluorouridine; Potency, µM (series often up to 46.1 µM), usual class: inhibitors; hit rate 2.3% among 330,000; further: nearly all actives have a fitted effect of over 55% in size
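Overnight (16 hr) co-exposure of 2,000 cells/well to 5-fluorouridine and compound at 37 °C preceded detection. Luciferase was quantified via ONE-Glo luminescence; loss of signal denotes inhibition.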
DT40 TDP1 no CPT: qHTS for Inhibitors of human tyrosyl-DNA phosphodiesterase 1 (TDP1): qHTS in cells in absence of CPT; DT40 Tdp1-/- hTDP1 cells, no CPT, ATP luminescence, 48 h; Potency, µM (top dose mostly 46.2 µM), usual class: inhibitors; hit rate 15% among 420,000; further: nearly all actives have a fitted effect of over 55% in size
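Compound effects on proliferation are scored in DT40 Tdp1-/-;hTDP1 cells in the absence of CPT. ATP levels (CellTiter-Glo luminescence) are recorded after a ≥48 hr, 37 °C incubation.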
Numbers stand for hits; 0 = inactive; ? = inconclusive; - = not tested or not shown; [ ] = another dose, or the depositor's remark. Compounds with a hit are over-represented: about 19% of the library has one in this group of screens. Unless noted, the call rests on the fitted dose curve; in most records, active means well fitted curve in the direction sought with a large enough effect; inconclusive means small, poorly fitted or top-dose-only effect, or another doubt; inactive means no such curve, though single readings can be large; an effect the other way counts as inactive or inconclusive.

SMILES	HT1080 IDH1KD tx	HT1080NT lethal	IL-1B inflam inh	TDP1 cell CPT	ELG1 repair inh	DT40 TDP1 no CPT
Cc1cc(C(=O)Nn2c(-c3ccc(Br)cc3)nc3ccccc3c2=O)ccc1[N+](=O)[O-]	?	33µM	0	29µM	0	?
COc1ccc(CN(C)CCCn2cnc3c(OCc4ccccc4)ncnc32)cc1	0	0	0	?	-	?
Cc1cc(C(=O)N2CCOCC2)n(-c2ccccc2)n1	0	0	0	0	0	0
O=C(CCC(=O)c1cccs1)c1cccs1	0	0	0	0	?	0
COc1ccc(OC)c(CCNC(=O)CCc2cn(C)c3ccccc23)c1	0	0	0	0	0	?
Cc1ccc(NC(=O)CCN2CCC(Cc3ccccc3)CC2)cc1	?	?	-82	0	0	?
N=c1n(CC(=O)c2ccc([N+](=O)[O-])cc2)c2ccccc2n1Cc1ccccc1Cl	0	0	-60	2.9µM	0	2.9µM
CC(=O)N1CCN(c2ccc(NC(=O)c3ccc4c(c3)OCCO4)cc2)CC1	0	0	0	0	0	0
O=c1cc(-c2ccccc2)oc2ccc(Cl)cc12	?	0	0	0	-	0
CCOC(=O)c1c(NC(=O)CSc2nnc(C)s2)sc2c1CCCCC2	?	0	0	?	?	?
O=C1CC(c2cccc([N+](=O)[O-])c2)c2ccc3ccccc3c2N1 (stereo not given)	?	?	0	26µM	0	?
CCc1ccccc1NC(=O)c1cc(S(=O)(=O)N2CCCC2)cn1C	-	-	-	?	-	0
CC(=O)c1ccc(N=Cc2c(O)n(-c3cc(Cl)ccc3N3CCOCC3)c(=O)c3ccccc23)cc1	0	0	?	?	7.3µM	?
CCOCCCN(Cc1ccco1)S(=O)(=O)c1csc(C(N)=O)c1	0	0	0	0	0	0
CN(CCC#N)C(=O)COC(=O)c1ccc(Cl)c(S(=O)(=O)N(C)c2ccccc2)c1	0	0	0	0	0	?
COc1cccc(CN(C)C(=O)c2cccc(S(=O)(=O)N3CCN(Cc4ccccc4)CC3)c2)c1OC	0	?	0	13µM	0	16µM
COc1ccccc1OCC(=O)Nc1ccc(O)cc1C(=O)O	0[9.24 µM]	0	0	0	0	0
COc1ccc(CCNC(=O)CCn2c(=O)c3ccccc3n(CC(=O)Nc3cc(Cl)ccc3C)c2=O)cc1OC	-	-	-	0	-	0
COc1cc2cc(-c3ccc(OC)c(OC)c3C)nc(N)c2cc1OC	1.3µM	8.2µM	0	5.2µM	-	5.8µM
Cc1ccc(C)c(C(=O)C[n+]2cccc(Br)c2)c1	-	-	-	0	-	?
Cc1ccc(NC(=O)c2ccc([N+](=O)[O-])o2)cc1C	13µM	25.9µM	-94.4	25.9µM	?	10.3µM
CCOC(=O)C1=CN(Cc2cccc(F)c2)S(=O)(=O)NC1c1ccc(Br)cc1F (stereo not given)	?	?	0	20.6µM	?	?
COc1ccc(CN(C)C[C@H]2OCc3cnnn3CCCC(=O)N([C@H](C)CO)C[C@@H]2C)cc1	0	0	0	0	-	?
CSc1ccccc1NC(=O)CN(C)Cc1cccc(Cl)c1	0	0	0	0	0	?
CCn1cc(C(=O)O)c(=O)c2cc(F)c(N3CCN(C(=S)NC(=O)c4cccc(F)c4)CC3)cc21	0	0	0	?	0	0
SMILES	HT1080 IDH1KD tx	HT1080NT lethal	IL-1B inflam inh	TDP1 cell CPT	ELG1 repair inh	DT40 TDP1 no CPT
CCc1ccc(NC(=O)CSc2nc3n[nH]c(C)c3c(=N)n2-c2ccc(C)cc2)cc1	-	-	-	6.5µM	-	3.7µM
Cc1nc2scc(C)n2c(=O)c1S(=O)(=O)Nc1ccc(N2CCN(S(C)(=O)=O)CC2)cc1	0	0	0	23.1µM	?	18.4µM
O=C1NC(Cc2ccc(O)cc2)c2nc3ccccc3c(=O)n2-c2cc(Cl)ccc21 (stereo not given)	-	-	-	-	0	-
COc1ccc(-c2csc(NC(=S)NC(=O)/C=C/c3ccco3)n2)cc1OC	18.4µM	11.6µM	0	4.61µM	?	4.61µM
Cn1cccc1-c1cc2n(n1)CCC(=O)N2CCCC(=O)NCc1cccc(Cl)c1	-	-	-	0	-	0
COc1cc(/C=N/Nc2ccc(Cl)nn2)cc(OC)c1O	0	0	0	0	0	0
CC(C)(C)C1CCc2onc(C(=O)Nc3ccc4c(c3)OCO4)c2C1 (stereo not given)	13µM	?	0	0	0	?
Cc1c(CNC(=O)c2nn3c(c2Cl)NC(c2ccccc2)CC3C(F)(F)F)cnn1C (stereo not given)	0	0	0	?	0	?
CC1CCCN(S(=O)(=O)c2ccc3[nH]c4c(c3c2)CCCC4)C1 (stereo not given)	?	?	0	21µM	0	?
CCOc1ccc(NC(=O)CN2CCN(CC(=O)Nc3ccc(N(CC)CC)cc3)CC2)cc1	-	-	-	0	-	0
COc1ccc(C(=O)NC(=S)Nc2ccc(CN3CCOCC3)cc2)cc1Cl	0	0	0	18µM	?	16µM
Cc1ccc2nc(NC(=O)C3CCCN(S(=O)(=O)c4cccc5nsnc45)C3)sc2c1 (stereo not given)	0	0	0	?	18µM	18µM
CC(C)OC(=O)Nc1ccc2nc(-c3cscn3)[nH]c2c1	-	-	-	0.84µM	-	1.2µM
COc1ccccc1OCC(=O)NCc1ccco1	0	0	0	0	0	0
CCc1ccc(NC(=O)CSC2=C(C#N)C(c3ccco3)C3=C(CCCC3=O)N2)cc1 (stereo not given)	?	0	-90	?	?	?
COc1ccc2ccccc2c1-c1sc(Nc2ccccc2)n[n+]1-c1ccc(F)cc1	?	?	-78	21µM	0	13µM

Bioassay records from PubChem.
